# Out of some 340,000 compounds screened, about 420 (0.12%) were called active. About 10% were inconclusive and are not listed. Calls follow the shape of the dose curve; as a rule, active = well fitted activation curve with a large enough effect; inconclusive = small, poorly fitted or top-dose-only effect, or another doubt; inactive = no such curve, though single readings can be large or run the other way; cell line not stated here. The sample as a whole holds a higher share of actives than the screen did.
# Experiment: qHTS for Agonist of gsp, the Etiologic Mutation Responsible for Fibrous Dysplasia/McCune-Albright Syndrome: qHTS; also: nearly all actives have a fitted effect of over 60% in size;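 as to activation (cAMP increase): phosphodiesterase inhibitor Ro 20-1724 added with compounds to block cAMP breakdown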
# Conditions: gsp mutant cells, cAMP HTRF, 30 min; series mostly up to 76.9 µM; activation (cAMP increase): at the top concentration
# From the text: McCune-Albright syndrome (MAS) is a rare disease caused by somatic mutations in Gsgsp), a widely expressed protein central in signal transduction from G-coupled protein receptors (GPCRs). The disease symptoms are diverse, owing to the fact that the patients are mosaics with varying degrees of tissue involvement. Greater than 90% of the mutations in Gs in MAS occur at the R201 position and are equally divided between R201H and R201C. The R201 residue is central in the intrinsic GTPase activity of Gs and the H and C mutations lead to loss of, or impairment of, the GTPase activity. The intrinsic GTPase activity is necessary to terminate the interaction between Gs and adenylate cyclase, and to terminate the cAMP-mediated signaling of the given GPCR pathway. Thus, these activating mutations lead to ligand-independent activation of GPCR pathways. The tissue phenotype is determined by the role of Gs in the function of a given cell, and excess Gs/cAMP signaling in that cell. For example, pituitary somatotrophs overproduce growth hormone in a growth hormone releasing hormone-independent fashion, and gigantism/acromegaly ensues. Skeletal stem cells in the bone marrow behave as if they are under constant parathyroid hormone stimulation and fail to differentiate into osteoblasts and osteocytes, and proliferate as immature osteogenic cells and lead to the marrow fibrosis of fibrous dysplasia of bone. The goal of this project is to identify molecules with stimulatory activity at gsp mutations that will not only allow for in-depth study of the underlying molecular and cellular pathophysiology, but also serve as compounds from which drugs to treat FD/MAS can be developed NIH Chemical Genomics Center [NCGC] NIH Molecular Libraries Probe Centers Network [MLPCN] MLPCN Grant: IRP-FT-DE-2011-01 Assay Submitter (PI): Michael Collins, NIDCR
# 1.#Seed 2000 cells/well in 6 ul DMEM 10% FBS, 1% Pen/Strep, 0.5 mg/ml G418 2.#Incubate 16-24 hr at 37C, 5% CO2, 95% humidity 3.#Aspirate leaving 1 ul residual volume 4.#Dispense 5 ul/well DPBS + 1 mM CaCl2, 0.5 mM MgCl2, 0.05% BSA, 0.005% Tween 20 5.#Aspirate leaving 2 ul residual volume 6.#Dispense 23 nl/well compounds in DMSO 7.#Dispense 1 ul/well 300 uM Ro-20174 in DMEM 10% FBS 8.#Incubate 30 min at 37C, 5% CO2, 95% humidity 9.#Dispense 1.5 ul/well HTRF reagent: cAMP-d2 in lysis buffer 10.#Dispense 1.5 ul/well HTRF reagent: anti-cAMP antibody-K in lysis buffer 11.#Incubate 30 min at room temperature 12.#Detect HTRF signal using EnVision plate reader
# Potency is read from the fitted curve at half-maximal effect.
SMILES,activation (cAMP increase),Potency
COc1cc2ccc(C(C)=O)c(O)c2cc1OC,15.1% (inactive),–
CCc1cc(C(=O)N(CC)CC(=O)Nc2c(F)cccc2F)sc1C,-14.1% (inactive),–
CCN(CC)C(=O)C1=C(C)N(Cc2ccc(C(C)(C)C)cc2)C(=O)C(CC(=O)NCc2cccc3ccccc23)C1 (stereo unspecified),-9.97% (inactive),–
CCCCCCNC(=O)O[C@H]1CN(C(=O)OC(C)C)N(C(=O)OC(C)C)[C@@H]2CN(S(=O)(=O)c3ccc(C)cc3)C[C@]12O,0.103% (inactive),–
CC(Sc1cccc[n+]1[O-])C(=O)Nc1cccc(S(=O)(=O)N2CCOCC2)c1 (stereo unspecified),27.2% [at 15.4 µM] (inactive),–
CSc1ncccc1C(=O)N1CCCC(Nc2ccc(F)c(F)c2)C1 (stereo unspecified),16.5% (inactive),–
OCCC1CN(Cc2ccc3nsnc3c2)CCN1C1CCCCC1 (stereo unspecified),19.4% (inactive),–
Cc1ccc(S(=O)(=O)N2C[C@H]3n4c(=O)ccc(=O)n4C[C@H](OC(=O)NC4CCCC4)[C@@]3(O)C2)cc1,14.3% (inactive),–
Cc1ccc(-c2ccc(CN3C(C)C(=O)N(Cc4cn(CCC5OCCCO5)nn4)CCS3(=O)=O)cc2)cc1 (stereo unspecified),-4.97% (inactive),–
CC(C)c1cc(C(=O)NC2CCCCCC2)c2ccccc2n1,-90.8% (inactive),–
Cc1cc(Cl)ccc1C(=O)C1CCCN(C(=O)c2ccc3c(c2)OCO3)C1 (stereo unspecified),0.924% (inactive),–
CCOC(=O)C1CCN(C(=O)c2ccc3c(=O)n4nc(Nc5ccccc5CC)sc4nc3c2)CC1,-63.7% (inactive),–
CC(Sc1ccccc1F)C(=O)Nc1cccc(S(=O)(=O)N2CCOCC2)c1 (stereo unspecified),14.1% (inactive),–
CC1(C)CC(=O)C=C(c2ccc(COC(=O)c3cc(F)cc(F)c3)cc2)C1=O,-119% (inactive),–
O=C(CCc1ccc(O)cc1)NN=Cc1cc(Br)ccc1O,-4.34% (inactive),–
CCOc1ccc(S(=O)(=O)NCCC(=O)NNC(=O)c2ccc(F)cc2)cc1,6.08% (inactive),–
CCc1cccc(CC)c1N1C(=O)CC(Sc2ccccc2N)C1=O (stereo unspecified),-34.3% (inactive),–
CC(C)CCOc1ccc(C(=O)Nc2cc(S(=O)(=O)N3CCOCC3)ccc2N2CCOCC2)cc1,-108% (inactive),–
COc1ccc(C(=O)Nc2cccc(NC(=O)c3ccc(OC)cc3OC)n2)c(OC)c1,–,15.8 µM (active)
CCOc1ccc(-c2nnc3ccc(SC)nn23)cc1,19.5% (inactive),–
O=C(NCCS(=O)(=O)N1CCN(c2ccccc2)CC1)c1cc(=O)c2ccccc2o1,-23.3% (inactive),–

SMILES,activation (cAMP increase),Potency
CSc1ncnc2c1ncn2CCCNCc1ccco1,-74.7% (inactive),–
O=C(O)Cc1sc(-c2ccccc2)nc1-c1cccs1,–,12.6 µM (active)
CCCCCCN1C[C@@H](O)[C@H](n2cc(COC(=O)c3ccccc3)nn2)C[C@@H]1c1ccc(Cl)cc1,-204% (inactive),–
Cn1c(=O)c2c(ncn2CC(=O)N/N=C/c2cn[nH]c2-c2ccc(F)cc2)n(C)c1=O,54.2% [at 15.4 µM] (inactive),–
COC(=O)C(C)Sc1ccc2nnc(-c3cccc(F)c3)n2n1 (stereo unspecified),–,10 µM (active)
Cn1c(CCN2CCN(c3ccccn3)CC2)nc2cc(NS(=O)(=O)c3ccc(F)cc3)ccc21,-10.2% (inactive),–
Cc1ccc(C(=O)NC(C)C(c2cccs2)N2CCOCC2)cc1C (stereo unspecified),-240% (inactive),–
O=C(OCc1ccccc1)N1CCC2CC1c1cc(N3CCN(S(=O)(=O)c4cc(Cl)cc(Cl)c4)CC3)ccc12 (stereo unspecified),-22.3% (inactive),–
COC(=O)C(Cc1c[nH]c2ccccc12)NC(=O)CCNC(=O)c1ccco1 (stereo unspecified),1.54% (inactive),–
Cc1ccccc1-c1ccc2c(c1)O[C@@H](CN(C)Cc1ccc(C(=O)O)cc1)[C@@H](C)CN([C@H](C)CO)S2(=O)=O,9.04% (inactive),–
CNc1nc(-c2ccccc2)cc(-c2ccccc2)n1,-29% (inactive),–
CCOC(=O)c1cc(-c2sc(NC(=O)c3ccccc3)nc2C)n(Cc2ccccc2)n1,1.49% (inactive),–
COc1cccc(OCC(=O)NCCS(=O)(=O)N2CCN(c3ccccc3)CC2)c1,-6.99% (inactive),–
COCOCCn1cc(CN2CCS(=O)(=O)N(Cc3ccc(-c4ccc(OC)cc4)cc3)C(CC(C)C)C2=O)nn1 (stereo unspecified),-115% (inactive),–
C/[N+]([O-])=C\c1ccc([N+](=O)[O-])o1,–,28.2 µM (active)
COc1cccc2c1OCC(CN1CCN(C3CCCCC3)C(CCO)C1)=C2 (stereo unspecified),–,7.94 µM (active)
CCOC(=O)C(=Cc1ccccc1)C(=O)c1ccccc1,-32.4% (inactive),–
NC(CSC(c1ccccc1)(c1ccccc1)c1ccc(-c2ccccc2)cc1)C(=O)O (stereo unspecified),-9.82% (inactive),–
Cc1ccc(Cc2c(-c3ccc(C)cc3)nc3c4ccccc4ccn23)cc1,-39.7% (inactive),–
Cc1ccc(S(=O)(=O)N(CCc2ccccc2)c2ccc3c(c2)C2CC3CCN2C(=O)OCc2ccccc2)cc1 (stereo unspecified),-3.98% (inactive),–
NC(=O)Cc1ccc2sc(-c3ccccc3)nc2c1,-43.9% (inactive),–

SMILES,activation (cAMP increase),Potency
CC1CN(C(=O)c2cccc(NS(=O)(=O)c3ccc(Br)cc3)c2)CC(C)O1 (stereo unspecified),13.8% (inactive),–
CCCc1ccc(S(=O)(=O)N2CCN(C(=O)c3cc(C)on3)CC2)cc1,1.12% (inactive),–
Cn1c(=O)c2cn(-c3cccc4ccccc34)cc2n(C)c1=O,-9.96% [at 15.4 µM] (inactive),–
COc1ccc(S(=O)(=O)N(C)C)cc1NC(=O)COC(=O)c1n[nH]c2ccccc12,-50% (inactive),–
Cc1cccn2c(=O)c3cc(C#N)c(=O)n(CCCN4CCOCC4)c3nc12,–,20 µM (active)
O=C(COC(=O)Cc1ccc(Cl)cc1Cl)NCc1ccco1,-9.6% (inactive),–
COC(=O)c1ccccc1NC(=S)NC(=O)c1ccccc1F,3.68% (inactive),–
CN(C(=O)COc1nnc(-c2cccs2)c(-c2cccs2)n1)c1ccccc1,-47.1% (inactive),–
CCCc1nc(SCC(=O)N2CCCC2)c2c(=O)n(C)c(=O)n(C)c2n1,26% (inactive),–
CCOC(=O)C=Cc1ccc(C(=O)OCC)[nH]1,-46.9% (inactive),–
CCCCCC(=O)N1C[C@H](O)[C@@H](n2cc(COC(=O)c3ccccc3)nn2)C[C@@H]1c1ccc(C)cc1,-53.5% (inactive),–
CCCCN(C(C)=O)c1ccc2c(c1)C1CC2CCN1Cc1ccccc1 (stereo unspecified),12.9% (inactive),–
c1ccc(Cn2nnc3c(NCC4CC4)ncnc32)cc1,2.75% (inactive),–
CC1(C)CN(CCc2ccccc2)C(=O)[C@H]1CC(=O)Nc1ccc(Br)cc1,-21.5% (inactive),–
COc1ccc(S(=O)(=O)N2CCC(C(=O)NCCC(=O)Nc3ccccc3OC)CC2)cc1,-127% (inactive),–
C=CCn1nc(C(=O)OCC)cc1-c1sc(NC(=O)c2ccccc2)nc1C,-3.53% (inactive),–
Cc1ccc(C(=O)N[C@H](C(=O)N2CCN(c3ncccn3)CC2)C(C)C)cc1,-12.3% (inactive),–
COC(=O)c1ccccc1N=NNc1ccc([N+](=O)[O-])cc1,-6.79% (inactive),–
O=C(Nc1ccc(S(=O)(=O)Nc2ncccn2)cc1)c1cncc(Br)c1,-25.9% (inactive),–
